# PubChem BioAssay (Tox21)
# Values joined by “and” are separate entries in the source; they are usually repeats but may differ in a detail not shown here. Identical values can stand only once. Results filed as inconclusive are left out. Where a call stands in place of a potency, no number is given. A structure can be active in one record and inactive in another. Active and inactive are the calls of the source. Unless noted, calls follow the shape of the dose curve; as a rule, active = well fitted curve in the direction sought with a large enough effect in the repeat runs; inconclusive = weak or mixed curves; inactive = no such curve, though single readings can be large; an effect the other way counts as inactive or inconclusive.
# Assays:
# [1] = qHTS assay to identify small molecule antagonists of the glucocorticoid receptor (GR) signaling pathway - cell viability counter screen (AID 720693); also: nearly all actives have a fitted effect of over 55% in size; also: potency is read from the fitted curve at half-maximal effect
# [2] = qHTS assay for identifying genotoxic compounds that show differential cytotoxicity against isogenic chicken DT40 cell lines with known DNA damage response pathways - wild type cell line (AID 743012); also: nearly all actives have a fitted effect of over 60% in size; also: potency is read from the fitted curve at half-maximal effect
# Procedure, shortened: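 Wild type DT40, 300 cells/well, ~0.5 h settle at 37 C/5% CO2; compounds in DMSO added by pintool; 40 h at 37 C/5% CO2; CellTiter-Glo, 30 min RT; luminescence.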
# [3] = qHTS assay for identifying genotoxic compounds that show differential cytotoxicity against isogenic chicken DT40 cell lines with known DNA damage response pathways - Rev3 mutant cell line (AID 743014); also: nearly all actives have a fitted effect of over 55% in size; also: potency is read from the fitted curve at half-maximal effect
# [4] = qHTS assay for identifying genotoxic compounds that show differential cytotoxicity against isogenic chicken DT40 cell lines with known DNA damage response pathways - Rad54/Ku70 mutant cell line (AID 743015); also: nearly all actives have a fitted effect of over 60% in size; also: potency is read from the fitted curve at half-maximal effect
# [5] = qHTS assay to identify small molecule antagonists of the androgen receptor (AR) signaling pathway - cell viability counter screen (AID 743033; also: nearly all actives have a fitted effect of over 45% in size; also: potency is read from the fitted curve at half-maximal effect)
# [6] = qHTS assay to identify small molecule antagonists of the androgen receptor (AR) signaling pathway using the MDA cell line - cell viability counter screen (AID 743041; also: nearly all actives have a fitted effect of over 45% in size; also: potency is read from the fitted curve at half-maximal effect)
# Procedure, shortened: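 Same-well cytotoxicity was assessed by CellTiter-Fluor in MDA-kb2 AR-luc cells after 16 h of compound treatment under R1881 agonism.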
# [7] = qHTS assay to identify small molecule antagonists of the thyroid receptor (TR) signaling pathway - cell viability counter screen (AID 743064); also: nearly all actives have a fitted effect of over 50% in size; also: potency is read from the fitted curve at half-maximal effect
# Procedure, shortened: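 Same-well viability check: GH3.TRE-Luc cells stimulated with 1 nM T3 alongside test compound for 23.5 h, followed by CellTiter-Fluor fluorescence.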
# [8] = qHTS assay to identify small molecule antagonists of the thyroid receptor (TR) signaling pathway (AID 743065); also: nearly all actives have a fitted effect of over 55% in size; also: potency is read from the fitted curve at half-maximal effect
# Procedure, shortened: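 GH3.TRE-Luc rat pituitary cells (two TREs driving luciferase) were dosed with compound, then stimulated with 1 nM T3 (final) for 23.5 h at 37 C. ONE-Glo luminescence was the read-out, with CellTiter-Fluor fluorescence as the cytotoxicity counter-screen.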
# [9] = system: thyroid hormone receptor (rat, GH3 cells); assay: qHTS assay to identify small molecule agonists of the thyroid receptor (TR) signaling pathway (AID 743066; calls by dose curve; also: potency is read from the fitted curve at half-maximal effect)
# [10] = qHTS assay to identify small molecule antagonists of the estrogen receptor alpha (ER-alpha) signaling pathway - cell viability counter screen (AID 743074; calls by dose curve;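 also: HEK293 cells carrying ER-alpha-UAS-bla reporter stimulated with 17beta-estradiol; nearly all actives have a fitted effect of over 45% in size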; also: potency is read from the fitted curve at half-maximal effect)
# [11] = qHTS assay to identify small molecule antagonists of the estrogen receptor alpha (ER-alpha) signaling pathway using the BG1 cell line - cell viability counter screen (AID 743081);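 also: compound given together with 17beta-estradiol as the ER stimulus; nearly all actives have a fitted effect of over 45% in size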; also: potency is read from the fitted curve at half-maximal effect
# Aromatase (Homo sapiens) = Aromatase (Homo sapiens) (UniProt P11511); assay: qHTS assay to identify aromatase inhibitors (AID 743083); also: nearly all actives have a fitted effect of over 55% in size; also: potency is read from the fitted curve at half-maximal effect
# [12] = target: Estrogen receptor (Homo sapiens) (UniProt P03372); assay: qHTS assay to identify small molecule antagonists of the estrogen receptor alpha (ER-alpha) signaling pathway (AID 743069; active = well fitted curve in the direction sought with a large enough effect in the signal ratio in the repeat runs, not every such curve was filed as active; the % refers to the signal ratio)
# Procedure, shortened: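 Reporter cells (ER-alpha-bla, HEK293 background) are conditioned overnight in stripped-serum medium (2% charcoal-stripped FBS). Compound and 17beta-estradiol exposure runs 18 hr at 37C, 5% CO2.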
# [13] = target: Estrogen receptor (Homo sapiens) (UniProt P03372); assay: qHTS assay to identify small molecule agonists of the estrogen receptor alpha (ER-alpha) signaling pathway (AID 743075; calls by dose curve;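 also: HEK293 GripTite cells with ER-alpha and UAS-driven beta-lactamase reporter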)
# [14] = target: Estrogen receptor (Homo sapiens) (UniProt P03372); assay: qHTS assay to identify small molecule agonists of the estrogen receptor alpha (ER-alpha) signaling pathway using the BG1 cell line (AID 743079); also: nearly all actives have a fitted effect of over 20% in size; also: potency is read from the fitted curve at half-maximal effect
# [15] = qHTS assay to identify small molecule antagonists of the estrogen receptor alpha (ER-alpha) signaling pathway using the BG1 cell line (AID 743080; calls by dose curve;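 also: BG1 cells stimulated with 17beta-estradiol alongside compound; nearly all actives have a fitted effect of over 25% in size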); conditions: BG1Luc4E2 ERE-luciferase antagonist mode, luminescence; activity change, negative = inhibition: at 70.3 µM (top of the series)
# Procedure, shortened: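 Luminescence from a 4×ERE-luciferase reporter in BG1-Luc-4E2 cells served as read-out. Cells, pre-cultured 5 days in stripped-serum phenol-red-free medium, were exposed to compound with 17beta-estradiol co-stimulation for 21.5 h at 37 C.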
# Aromatase (Homo sapiens), sequence (P11511 whole entry, looked up): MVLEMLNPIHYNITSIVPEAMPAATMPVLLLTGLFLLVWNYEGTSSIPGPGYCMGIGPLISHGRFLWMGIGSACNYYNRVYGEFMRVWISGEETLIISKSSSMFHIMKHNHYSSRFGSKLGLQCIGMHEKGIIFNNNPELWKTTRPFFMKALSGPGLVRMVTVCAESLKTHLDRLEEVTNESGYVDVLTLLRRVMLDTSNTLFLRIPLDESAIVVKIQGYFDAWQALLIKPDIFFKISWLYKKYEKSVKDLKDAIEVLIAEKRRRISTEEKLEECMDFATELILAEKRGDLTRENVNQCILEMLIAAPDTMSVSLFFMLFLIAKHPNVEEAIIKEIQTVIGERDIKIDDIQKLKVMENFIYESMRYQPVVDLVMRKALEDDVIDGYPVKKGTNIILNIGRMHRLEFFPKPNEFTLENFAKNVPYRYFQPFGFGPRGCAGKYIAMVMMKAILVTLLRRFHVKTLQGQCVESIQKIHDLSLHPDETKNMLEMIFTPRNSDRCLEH
# Estrogen receptor (Homo sapiens), sequence (P03372 whole entry, looked up): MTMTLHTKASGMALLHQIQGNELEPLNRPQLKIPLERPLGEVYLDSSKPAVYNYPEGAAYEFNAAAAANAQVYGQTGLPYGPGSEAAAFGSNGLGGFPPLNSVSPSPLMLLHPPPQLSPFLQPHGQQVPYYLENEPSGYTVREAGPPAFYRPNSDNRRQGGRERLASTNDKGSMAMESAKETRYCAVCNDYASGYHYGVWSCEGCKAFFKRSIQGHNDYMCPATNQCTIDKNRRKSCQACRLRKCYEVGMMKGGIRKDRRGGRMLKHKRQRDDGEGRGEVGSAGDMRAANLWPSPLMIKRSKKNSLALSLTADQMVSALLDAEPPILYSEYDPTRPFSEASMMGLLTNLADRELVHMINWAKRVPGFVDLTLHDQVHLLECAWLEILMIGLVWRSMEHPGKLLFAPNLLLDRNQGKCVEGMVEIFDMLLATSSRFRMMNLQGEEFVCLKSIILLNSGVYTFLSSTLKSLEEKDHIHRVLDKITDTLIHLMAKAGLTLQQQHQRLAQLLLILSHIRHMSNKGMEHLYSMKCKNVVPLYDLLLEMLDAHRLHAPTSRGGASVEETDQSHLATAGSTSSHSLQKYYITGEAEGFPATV
Structure (SMILES),Potency [1],Potency [2],Potency [3],Potency [4],Potency [5],Potency [6],Potency [7],Potency [8],Potency [9],Potency [10],Potency [11],Potency (Aromatase (Homo sapiens)),Potency [12],Potency [13],Potency [14],Potency [15]
O=C1NC(=O)C(c2ccccc2)(c2ccccc2)N1,inactive,inactive,inactive,inactive,inactive,inactive,inactive,inactive,inactive,inactive,inactive,inactive,–,–,–,–
OC[C@H]1O[C@H](O[C@]2(CCl)O[C@H](CCl)[C@@H](O)[C@@H]2O)[C@H](O)[C@@H](O)[C@H]1Cl,inactive,inactive,inactive,inactive,inactive,inactive,inactive,inactive,inactive,inactive,inactive,inactive,–,–,–,–
NS(=O)(=O)O,inactive,inactive,inactive,inactive,inactive,inactive,inactive,inactive,inactive,inactive,inactive,inactive,–,–,–,–
O=C(O)c1ccccc1,inactive,inactive,inactive,inactive,inactive,inactive,inactive,–,–,inactive,inactive,inactive,inactive,inactive,5.1 µM (active) and inactive,inactive
Cc1cc(C)nc(NS(=O)(=O)c2ccc(N)cc2)n1,inactive,inactive,inactive,inactive,inactive,inactive,inactive,inactive,inactive and 69.4 µM (active),inactive,inactive,inactive,–,–,–,–
C=C1CC[C@H](O)C/C1=C\C=C1/CCC[C@]2(C)[C@@H]([C@H](C)CCCC(C)C)CC[C@@H]12,54.4 µM (active),11.9 µM (active) and 54 µM (active),26.6 µM (active) and 24.1 µM (active),13.3 µM (active) and 15.2 µM (active),inactive,inactive,26.6 µM (active) and 48.1 µM (active),21.1 µM (active) and 30.4 µM (active),–,inactive,inactive,inactive,–,inactive,inactive,inactive
CC(=O)CCC(=O)O,inactive,inactive,inactive,inactive,inactive,inactive,inactive,–,inactive,inactive,inactive,inactive,inactive,inactive,15 µM (active) and inactive,inactive
C[C@](N)(Cc1ccc(O)c(O)c1)C(=O)O,inactive,inactive,inactive and 61.6 µM (active) and 60.9 µM (active),inactive and 60.9 µM (active),inactive,inactive,inactive,–,inactive,inactive,inactive,inactive,–,–,–,–
CCCCCCCCCCCC[N+](C)(C)Cc1ccccc1,8.49 µM (active) and 19.1 µM (active) and 18.9 µM (active),422 nM (active) and 151 nM (active) and 1.05 µM (active),298 nM (active) and 67.3 nM (active) and 1.05 µM (active),668 nM (active) and 107 nM (active) and 1.05 µM (active),21.3 µM (active) and 19.1 µM (active) and 21.2 µM (active),29.8 µM (active) and 23.9 µM (active) and 37.4 µM (active),5.96 µM (active) and 12 µM (active) and 14.9 µM (active),5.31 µM (active) and 9.5 µM (active) and 11.8 µM (active),inactive,10.7 µM (active) and 24.1 µM (active) and 26.7 µM (active),inactive and 74.5 µM (active),29.8 µM (active) and 42.4 µM (active) and 37.4 µM (active),–,–,–,–
CCCC[P+](CCCC)(CCCC)CCCC,inactive,1.08 µM (active) and 7.84 µM (active) and 4.33 µM (active),684 nM (active) and 3.93 µM (active),609 nM (active) and 3.5 µM (active),inactive,inactive,inactive,inactive,inactive,inactive,inactive,inactive,–,–,–,–
C=CCc1ccc(O)c(OC)c1,inactive,inactive,inactive,inactive,inactive,inactive,inactive,–,–,inactive,inactive,inactive,inactive,inactive,inactive,inactive
Cc1ccc(S(=O)(=O)O)cc1,inactive,inactive,inactive,inactive,inactive,inactive,inactive,–,inactive,inactive,inactive,–,–,–,–,–
Cc1c(C(=O)O)c(O)cc2c1C(=O)c1c(O)c([C@@H]3O[C@H](CO)[C@@H](O)[C@H](O)[C@H]3O)c(O)c(O)c1C2=O,inactive,inactive,inactive and 59.6 µM (active) and 54.5 µM (active),53.1 µM (active) and 48.6 µM (active),inactive,59.6 µM (active) and 27.3 µM (active),13.3 µM (active) and 59.6 µM (active) and 61.1 µM (active),–,inactive,inactive,18.8 µM (active) and 29.9 µM (active) and 27.3 µM (active),–,inactive,inactive,inactive,–
O=C1c2c(O)cccc2Cc2cccc(O)c21,inactive,inactive,inactive,inactive,inactive,inactive,inactive,inactive,inactive,inactive,inactive,inactive,–,–,–,–
